The nature of assay [1]: qHTS assay for small molecule antagonists of the retinoid-related orphan receptor gamma (ROR-gamma) signaling pathway - cell viability counter screen (AID 720652; active = well fitted curve in the direction sought with a large enough effect in the repeat runs; an effect the other way counts as inactive or inconclusive;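 also: CHO reporter cells with doxycycline-induced ROR-gamma expression; series mostly up to about 92 µM; compound exposure lasted 16 hr before ATP read; % is scaled to controls: 0 for no effect and ±100 for the full control effect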). An outline of the steps:
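Cytotoxicity is quantified via intracellular ATP (CellTiter-Glo luminescence) in doxycycline-induced CHO ROR response element-luciferase reporter cells treated with compound for 16 hr at 37 C, 5% CO2.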

Assay [2] is described as follows: qHTS assay for small molecule agonists of the antioxidant response element (ARE) signaling pathway measured by Nrf2-dependant transcriptional activity - cell viability counter screen (AID 720653; active = well fitted curve in the direction sought with a large enough effect in the repeat runs; an effect the other way counts as inactive or inconclusive; also: % is scaled to controls: 0 for no effect and ±100 for the full control effect). The note with it: ARE-bla HepG2 viability, CellTiter-Glo ATP luminescence, 16 h; max response: active compounds read low. An outline of the steps:
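Cytotoxicity counter screen: intracellular ATP quantified by CellTiter-Glo luminescence in the same ARE-bla HepG2 plates, after 16 h compound exposure and a 2 h beta-lactamase substrate step.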
On the technique in general: qHTS replaces the single test concentration by a dilution series.

The nature of assay [3]: qHTS Assay for Identifying Gametocytocidal Compounds (AID 743244). Also: potency is read from the fitted curve at half-maximal effect.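 As to max response: % is scaled to controls: 0 for no effect and ±100 for the full control effect; actives lower the fluorescent signal which means gametocytes are killed.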 The conditions noted are these: P. falciparum 3D7 stage III-V gametocytes, alamarBlue, 72 h; max response: active compounds read low. An outline of the steps: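 Using 20,000 stage III–V 3D7 gametocytes per well, compounds were incubated 72 h under 37 °C/5% CO2. Viability was then assessed by 24 h alamarBlue reduction, measured fluorometrically at 525/598 nm.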

Assay [4] is described as follows: qHTS assay for cell viability of HEK293 cells (AID 743288). Also: % is scaled to controls: 0 for no effect and ±100 for the full control effect; nearly all actives have a fitted effect of over 50% in size. The note with it: ATP luminescence (CellTiter-Glo), 18 h, active compounds read low. An outline of the steps: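 Environmental chemicals tested in qHTS format against parental HEK293 cells; 18 h treatment, 37 C; read-out ATP luminescence (CellTiter-Glo), 30 min RT development.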
Assay [5] in a line: qHTS assay for cell viability of the p53RE-bla HCT-116 cell line (AID 743292). Also: nearly all actives have a fitted effect of over 55% in size. Also: potency is read from the fitted curve at half-maximal effect. An outline of the steps:
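HCT-116 p53RE-bla cells seeded 4,000/well; 5 h at 37 C; compound (DMSO) added; 16 h at 37 C; CellTiter-Glo added, 30 min RT; luminescence read.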

Assay [6] in a line: qHTS assay for measurement of the activity of small molecule inhibitors on Zika virus induced Caspase-3 activity in human iPSC derived neural progenitor cells (hNPCs) (AID 1224857). Also: % of control where 0% means no effect; nearly all actives have a fitted effect of over 65% in size. An outline of the steps:
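After overnight (16–20 h) culture at 350 cells/well, hNPCs get compound, then ZIKV 2 FFU/cell one hour later. Six hours on, Caspase-Glo 3/7 is added and luminescence measured.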

Assay [7] can be described thus: P-glycoprotein substrates identified in KB-8-5-11 adenocarcinoma cell line, qHTS therapeutic library screen (AID 1346987). Also: series mostly up to about 44 µM; % is scaled to controls: 0 for no effect and ±100 for the full control effect; nearly all actives have a fitted effect of over 65% in size. An outline of the steps: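 P-gp-mediated resistance screen: KB-8-5-11 cells treated 72 h with compounds in dose-response. CellTiter-Glo viability.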
Assay [8] in a line: qHTS assay for measurement of the activity of small molecule inhibitors on Zika virus induced Caspase-3 activity in human astrocytoma cells (AID 1224859).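 Also: plate controls were ZIKV-infected untreated cells for no effect and uninfected cells for full effect.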 An outline of the steps:
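Inhibition of Zika-induced caspase-3/7 activity: SNB-19 cells, 1 h compound pretreatment, ZIKV 2 FFU/cell for 6 h at 37 C, Caspase-Glo luminescence read-out.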

Assay [9] is described as follows: P-glycoprotein substrates identified in KB-3-1 adenocarcinoma cell line, qHTS therapeutic library screen (AID 1346986). Also: nearly all actives have a fitted effect of over 60% in size. An outline of the steps:
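Counter-screen: cherry-picked hits retested in the KB pair and in HEK-293 pcDNA/MDR-19 cells ± tariquidar. Primary screen used 72 h CellTiter-Glo viability in KB-3-1 and KB-8-5-11.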

Values joined by “and” are separate entries in the source; they are usually repeats but may differ in a detail not shown here. Equal entries are not always repeated. Values without a mark were called inactive. Inconclusive results are not listed. Active and inactive are the calls of the source. Unless noted, calls follow the shape of the dose curve; as a rule, active = well fitted curve in the direction sought with a large enough effect; inconclusive = small, poorly fitted or top-dose-only effect, or another doubt; inactive = no such curve, though single readings can be large; an effect the other way counts as inactive or inconclusive.

For the molecule `Brc1ccccc1-c1ccccc1`, in assay [1], the outcome was inactive. The max response in assay [2] is 3.59%; in assay [3] it was -19.3%; in assay [4], -7.8%. The Potency entry in [5], in [6] and in assay [7] was “inactive” throughout.

In the case of `CSc1ccc(/C=C2/C(C)=C(CC(=O)O)c3cc(F)ccc32)cc1`, the max response in assay [3] was -4.94%. Further, the Potency result in assay [6] and in assay [7] was “inactive” in each case.

Consider `N=C(N)c1ccc(OCCCOc2ccc(C(=N)N)cc2)cc1`, for which the Potency in assay [3] is 4.47 µM (active). Moreover, the Potency entry in [6] is “inactive”. Moreover, in [8], the molecule was classed as inactive.

For the molecule `C[C@@H](O[C@H]1OCCN(Cc2n[nH]c(=O)[nH]2)[C@H]1c1ccc(F)cc1)c1cc(C(F)(F)F)cc(C(F)(F)F)c1`, the max response in [3] was 16.6%. Besides, in assay [6], the Potency entry is “inactive”. In assay [8], the outcome was inactive.

For `O=C1CC2(CCCC2)CC(=O)N1CCNCC1COc2ccccc2O1` (configuration not stated), the max response in [3] is 2.39%. In addition, in assay [6], the Potency result was “inactive”. Further, the outcome in [8] was inactive.

For `CCN(CC)CCOc1ccc(/C(=C(\Cl)c2ccccc2)c2ccccc2)cc1`, the Potency in [5] is 70.8 µM (active). The Potency result in [6] is “inactive”.

As for `CCOC(=O)N1CCC(n2c(=O)[nH]c3cc(Cl)ccc32)CC1`, the outcome in [8] was inactive.

`Nc1nnnn1-c1ccccc1`: the max response in [3] is 2.05%. Also, the Potency result in [6] and in [7] was “inactive” in each case.

On to `COc1c(N2C[C@@H]3CCCN[C@@H]3C2)c(F)cc2c(=O)c(C(=O)O)cn(C3CC3)c12`, for which, in assay [3], the max response was 11.5% and 6.91%. In addition, the Potency entry in assay [6] is “inactive”. Besides, in assay [8], the call was inactive.

`OCCOCCN1CCN(C(c2ccccc2)c2ccc(Cl)cc2)CC1` (configuration not stated): the max response in assay [2] is -5.74%; in assay [4], -17.9%. Further, the Potency result in [5] and in [6] was “inactive” in each case.

With `CCCCCOc1ccc(C2SC(=O)NC2=O)cc1OCC` (configuration not stated), the Potency result in assay [6], in [9] and in assay [7] was “inactive” throughout.

With `COC(=O)C1=C(C)NC(C)=C(C(=O)OCCc2ccc(N3CCN(C(c4ccccc4)c4ccccc4)CC3)cc2)C1c1cccc([N+](=O)[O-])c1` (configuration not stated), in [8], the molecule was classed as inactive.

`OC(CCCN1CCCCC1)(c1ccccc1)c1ccccc1`: the max response in assay [3] is -13.7%. Also, in assay [6], the Potency result was “inactive”. Also, in [8], the call was inactive.

`CCC[C@H](N[C@@H](C)C(=O)N1[C@H](C(=O)O)C[C@@H]2CCCC[C@@H]21)C(=O)OCC`: the max response in assay [3] is -14.5%. Further, the Potency result in assay [6] is “inactive”. Moreover, in [8], the outcome was inactive.

Turning to `COC(=O)C1=C(C)NC(COC(N)=O)=C(C(=O)OC(C)C)C1c1cccc(Cl)c1Cl` (configuration not stated), the max response in assay [3] is -16.2%. For the same molecule, the Potency entry in assay [6] is “inactive”. In addition, the outcome in assay [8] was inactive.

For the molecule `CCOC(=O)[C@H](CCc1ccccc1)N[C@@H](C)C(=O)N(CC(=O)O)C1Cc2ccccc2C1`, the max response in assay [3] is -4.1%. Further, the Potency entry in [6] was “inactive”.

In the case of `O=C(O)/C=C(\CC(=O)O)C(=O)O`, the max response in assay [3] is 8.32%. The Potency entry in assay [6] and in assay [7] was “inactive” in each case.

Turning to `CO/N=C(/C(=O)N[C@@H]1C(=O)N2C(C(=O)O)=C(Cn3nnc(C)n3)CS[C@H]12)c1csc(N)n1`, the max response in assay [3] is -11.7%. The Potency result in assay [6], in assay [9] and in assay [7] was “inactive” each time.

For the molecule `CC1(C)O[C@@H]2C[C@H]3[C@@H]4CCC5=CC(=O)C=C[C@]5(C)[C@@]4(F)[C@@H](O)C[C@]3(C)[C@]2(C(=O)CO)O1`, the max response in [3] is -0.0995%. For the same molecule, in [6], the Potency result was “inactive”. Moreover, in assay [8], the molecule was called inactive.

These data come from PubChem BioAssay (NCATS).
